Data as given in PubChem BioAssay (NCI).
About 83,000 compounds went through this panel and 20% of them were active in at least one assay; those are over-represented in the sample as a whole.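 48-hour exposure, single concentration, 96-well plates; percent growth endpoint where 0 means no net growth. Active: below 10.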 A number with no mark means an inactive call. The source made the active and inactive calls.

Experiments:
Test in all cases: NCI-60 one-dose screen, 48 h (100 = growth as untreated, 0 = no growth, -100 = all killed)
Details in all cases: 10 µM unless noted
[1] = tested on: T-47D breast
[2] = tested on: BT-549 breast
[3] = tested on: MDA-MB-435 melanoma
[4] = tested on: SW-620 colon
[5] = tested on: MCF7 breast
[6] = tested on: HCT-116 colon
[7] = tested on: HCC-2998 colon
[8] = tested on: KM12 colon

| Compound | growth [1] | growth [2] [%] | growth [3] | growth [4] | growth [5] | growth [6] | growth [7] | growth [8] |
| --- | --- | --- | --- | --- | --- | --- | --- | --- |
| COc1cccc2c(=O)c3c(sc12)c(NCCCN)nc1ccccc13 | 82.6% | 90.4 | 33.9% | -48.7% (active) | 24.9% | -73.9% (active) | -57.3% (active) | 13% |
| Cc1ccc(-c2nc(N3CCN(C(=O)Nc4ccc(Cl)c(C(F)(F)F)c4)CC3)c3ccccc3n2)cc1 | 70.3% | 93.6 | 79.7% | 84.8% | 62% | 67.5% | 85.3% | 82.9% |
| N#Cc1c(-c2ccccc2)nc(SCC(=O)Nc2nc(-c3ccc(Cl)cc3)cs2)[nH]c1=O | 81.8% | 93.6 | 99.6% | 113% | 91.7% | 81.8% | 81.5% | 103% |
| O=C(Nc1ccc(OS(=O)(=O)c2ccc(F)cc2)cc1)c1ccc(Cl)cc1 | 78.1% | 97.4 | 117% | 108% | 92.9% | 95.5% | 106% | 103% |
| NCCCNc1nc2ccccc2c2c(=O)c3cc(OC(F)(F)F)ccc3sc12 | -9.69% (active) | 93.1 | -79.2% (active) | -75.8% (active) | -70.1% (active) | -83.4% (active) | -88.1% (active) | -89.3% (active) |
| Cc1[nH]c(C(=O)Nc2ccc(C(=O)NCCN)cc2OC(C)C)c(Cl)c1Cl | -1.29% (active) | 103 | -17.6% (active) | -89% (active) | 5.44% (active) | -50.1% (active) | -41.7% (active) | 8.19% (active) |
| COc1ccc(S(=O)(=O)n2cc(C3OC(c4cc(OC)c(OC)c(OC)c4)=NN3C(C)=O)c3ccccc32)cc1OC (configuration not stated) | 54.7% | 51.8 | 95.4% | 97.9% | 88% | 67.7% | 105% | 137% |
| CSc1nc2ccc(C)cc2cc1/C=N/O | 71% | 73.2 | 91.5% | 85.6% | 86.3% | 81.1% | 96.6% | 93.7% |
| CCN1C(=O)N(CC)C2Nn3c(s/c(=C4\C(=O)N(CCC(C)C)c5ccccc54)c3=O)=NC21 (configuration not stated) | 36.3% | 99.6 | 12.5% | 61.1% | 15.1% | 12.6% | 99.8% | 67.9% |
| c1ccc(OCc2nnc(-c3ccc(Oc4ccccc4)cc3)o2)cc1 | 74.3% | 101 | 101% | 103% | 99.3% | 100% | 114% | 93.7% |
| CC[C@H](C)C(=O)O[C@H]1CCC=C2C=C[C@H](C)[C@H](CC[C@@H]3CC=CC(=O)O3)[C@H]21 | 83.5% | 87.5 | 86% | 85.9% | 72.3% | 48.5% | 101% | 72.5% |
| NC[C@@H]1O[C@H](O[C@@H]2[C@@H](CO)OC(O[C@@H]3[C@@H](O)[C@H](N)C[C@H](N)[C@H]3OC3O[C@H](CN)[C@@H](O)[C@H](O)[C@H]3N)[C@@H]2O)[C@H](N)[C@@H](O)[C@@H]1O (some centres not stated) | 115% | 109 | 102% | 109% | 103% | 102% | 108% | 110% |
| COC(=O)[C@H](C)NC(=O)NC(=O)NC(=O)CI | 44.6% | 84.3 | 63% | -33.4% (active) | 17.7% | 98.6% | 94.6% | 98.5% |
| Clc1ccc(C(/C=C/c2sc(Cl)nc2Cl)=N/Nc2cc(Cl)cc(Cl)c2)cc1 | 98.2% | 115 | 101% | 106% | 100% | 106% | 112% | 105% |
